The values that follow come from PMC11006913.

Assay in all cases: PBM; 200 nM protein, PBS
Common to all, as to details: dsDNA, one strand shown

The target of experiment [1] is HESX1 (Homo sapiens, UniProt Q9UBX0 95-180, R165K).
For experiment [2], the target named is SHOX (Homo sapiens, UniProt O15266 103-189).
The target in experiment [3] is HESX1 (Homo sapiens, UniProt Q9UBX0 95-180).
The target in experiment [4] is MSX2 (Homo sapiens, UniProt P35548 130-214, R199I).
Experiment [5] concerns the target ALX1 (Homo sapiens, UniProt Q15699 118-204, L144V).
For experiment [6], the target named is SHOX (Homo sapiens, UniProt O15266 103-189, R173C).
Chain of SHOX (Homo sapiens, UniProt O15266 103-189, R173C) (O15266 103-189 R173C): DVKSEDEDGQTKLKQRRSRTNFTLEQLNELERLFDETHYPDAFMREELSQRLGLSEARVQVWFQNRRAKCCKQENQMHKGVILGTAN
In experiment [7] the target is ALX1 (Homo sapiens, UniProt Q15699 118-204, L144R).
Chain of ALX1 (Homo sapiens, UniProt Q15699 118-204, L144R) (Q15699 118-204 L144R): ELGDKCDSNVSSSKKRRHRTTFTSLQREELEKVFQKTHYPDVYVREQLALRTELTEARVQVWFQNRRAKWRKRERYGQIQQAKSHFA
For experiment [8], the target named is PROP1 (Homo sapiens, UniProt O75360 56-141).
Chain of PROP1 (Homo sapiens, UniProt O75360 56-141) (O75360 56-141): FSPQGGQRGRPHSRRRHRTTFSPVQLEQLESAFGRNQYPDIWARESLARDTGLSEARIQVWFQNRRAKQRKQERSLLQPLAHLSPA
The target of experiment [9] is HESX1 (Homo sapiens, UniProt Q9UBX0 95-180, R109Q).
Chain of HESX1 (Homo sapiens, UniProt Q9UBX0 95-180, R109Q) (Q9UBX0 95-180 R109Q): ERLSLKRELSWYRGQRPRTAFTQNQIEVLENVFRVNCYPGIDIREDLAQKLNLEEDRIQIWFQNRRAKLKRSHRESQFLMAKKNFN
For experiment [10], the target named is PROP1 (Homo sapiens, UniProt O75360 56-141, R99H).
Chain of PROP1 (Homo sapiens, UniProt O75360 56-141, R99H) (O75360 56-141 R99H): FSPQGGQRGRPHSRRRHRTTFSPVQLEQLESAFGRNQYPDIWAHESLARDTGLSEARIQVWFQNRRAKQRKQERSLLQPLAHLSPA
Experiment [11] concerns the target HESX1 (Homo sapiens, UniProt Q9UBX0 95-180, P111T).
Experiment [12] addresses PROP1 (Homo sapiens, UniProt O75360 56-141, F88S).
The target in experiment [13] is MSX2 (Homo sapiens, UniProt P35548 130-214, F161Y).
Chain of MSX2 (Homo sapiens, UniProt P35548 130-214, F161Y) (P35548 130-214 F161Y): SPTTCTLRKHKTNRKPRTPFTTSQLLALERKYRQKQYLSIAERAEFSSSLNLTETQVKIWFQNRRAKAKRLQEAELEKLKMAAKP
The target of experiment [14] is HESX1 (Homo sapiens, UniProt Q9UBX0 95-180, F115L).
Chain of HESX1 (Homo sapiens, UniProt Q9UBX0 95-180, F115L) (Q9UBX0 95-180 F115L): as the sequence (Q9UBX0 95-180 R109Q) above, with Q15R, F21L counted along it
The target in experiment [15] is ALX1 (Homo sapiens, UniProt Q15699 118-204).
Chain of ALX1 (Homo sapiens, UniProt Q15699 118-204) (Q15699 118-204): as the sequence (Q15699 118-204 L144R) above, with R27L counted along it
Experiment [16] has as its target ALX4 (Homo sapiens, UniProt Q9H161 200-286).
Experiment [17] concerns the target PRRX1 (Homo sapiens, UniProt P54821 80-166, F113S).
In experiment [18] the target is ALX4 (Homo sapiens, UniProt Q9H161 200-286, Q225E).
Chain of ALX4 (Homo sapiens, UniProt Q9H161 200-286, Q225E) (Q9H161 200-286 Q225E): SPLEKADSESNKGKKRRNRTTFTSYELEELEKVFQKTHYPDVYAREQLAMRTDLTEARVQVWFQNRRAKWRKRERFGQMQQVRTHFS
The next experiment addresses ALX3 (Homo sapiens, UniProt O95076 139-225, L168Q).
The target in experiment [19] is PRRX1 (Homo sapiens, UniProt P54821 80-166).
Chain of PRRX1 (Homo sapiens, UniProt P54821 80-166) (P54821 80-166): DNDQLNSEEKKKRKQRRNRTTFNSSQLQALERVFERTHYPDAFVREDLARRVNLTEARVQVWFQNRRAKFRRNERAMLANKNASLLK

Chain of HESX1 (Homo sapiens, UniProt Q9UBX0 95-180, P111T) (Q9UBX0 95-180 P111T): as the sequence (Q9UBX0 95-180 R109Q) above, with Q15R, P17T counted along it
Chain of ALX1 (Homo sapiens, UniProt Q15699 118-204, L144V) (Q15699 118-204 L144V): as the sequence (Q15699 118-204 L144R) above, with R27V counted along it
Chain of HESX1 (Homo sapiens, UniProt Q9UBX0 95-180, R165K) (Q9UBX0 95-180 R165K): as the sequence (Q9UBX0 95-180 R109Q) above, with Q15R, R71K counted along it
Chain of HESX1 (Homo sapiens, UniProt Q9UBX0 95-180) (Q9UBX0 95-180): as the sequence (Q9UBX0 95-180 R109Q) above, with Q15R counted along it
Chain of PROP1 (Homo sapiens, UniProt O75360 56-141, F88S) (O75360 56-141 F88S): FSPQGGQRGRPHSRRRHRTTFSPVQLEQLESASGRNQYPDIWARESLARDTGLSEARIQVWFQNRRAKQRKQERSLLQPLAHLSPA
Chain of MSX2 (Homo sapiens, UniProt P35548 130-214, R199I) (P35548 130-214 R199I): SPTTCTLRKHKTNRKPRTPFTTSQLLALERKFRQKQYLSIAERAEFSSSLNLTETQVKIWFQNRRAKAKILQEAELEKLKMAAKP
Chain of SHOX (Homo sapiens, UniProt O15266 103-189) (O15266 103-189): as the sequence (O15266 103-189 R173C) above, with C71R counted along it
Chain of ALX3 (O95076 139-225 L168Q): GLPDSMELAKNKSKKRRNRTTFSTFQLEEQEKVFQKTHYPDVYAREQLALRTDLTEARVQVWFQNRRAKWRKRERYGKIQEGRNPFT
Chain of PRRX1 (Homo sapiens, UniProt P54821 80-166, F113S) (P54821 80-166 F113S): as the sequence (P54821 80-166) above, with F34S counted along it
Chain of ALX4 (Homo sapiens, UniProt Q9H161 200-286) (Q9H161 200-286): as the sequence (Q9H161 200-286 Q225E) above, with E26Q counted along it

Turning to ACAATTAG, the binding signal with HESX1 [1] is 11.8 upbm affinity estimate (log intensity, higher = more binding, comparable within an allelic series); with SHOX [2] it was 11.6 upbm affinity estimate (log intensity, higher = more binding, comparable within an allelic series); with HESX1 [3] it was 12.1 upbm affinity estimate (log intensity, higher = more binding, comparable within an allelic series); with MSX2 [4] it was 12.6 upbm affinity estimate (log intensity, higher = more binding, comparable within an allelic series); with ALX1 [5] it was 11.2 upbm affinity estimate (log intensity, higher = more binding, comparable within an allelic series); with SHOX [6] it was 9.13 upbm affinity estimate (log intensity, higher = more binding, comparable within an allelic series). Moreover, the binding signal with ALX1 [7] is 10.8 upbm affinity estimate (log intensity, higher = more binding, comparable within an allelic series); with PROP1 [8], 11.1 upbm affinity estimate (log intensity, higher = more binding, comparable within an allelic series); with HESX1 [9] it was 8.66 upbm affinity estimate (log intensity, higher = more binding, comparable within an allelic series); in the experiment with PROP1 [10] it was 11 upbm affinity estimate (log intensity, higher = more binding, comparable within an allelic series); with HESX1 [11], 10.4 upbm affinity estimate (log intensity, higher = more binding, comparable within an allelic series); in the experiment with PROP1 [12], 7.51 upbm affinity estimate (log intensity, higher = more binding, comparable within an allelic series). Besides, the binding signal in the experiment with MSX2 [13] is 13.3 upbm affinity estimate (log intensity, higher = more binding, comparable within an allelic series); with HESX1 [14], 7.42 upbm affinity estimate (log intensity, higher = more binding, comparable within an allelic series); in the experiment with ALX1 [15] it was 12 upbm affinity estimate (log intensity, higher = more binding, comparable within an allelic series).
In the case of GCGAGCGC, the binding signal in the experiment with HESX1 [1] is 6.46 upbm affinity estimate (log intensity, higher = more binding, comparable within an allelic series); with HESX1 [3] it was 6.44 upbm affinity estimate (log intensity, higher = more binding, comparable within an allelic series); with PROP1 [8] it was 6.62 upbm affinity estimate (log intensity, higher = more binding, comparable within an allelic series); with HESX1 [9], 6.48 upbm affinity estimate (log intensity, higher = more binding, comparable within an allelic series); in the experiment with PROP1 [10] it was 6.66 upbm affinity estimate (log intensity, higher = more binding, comparable within an allelic series); in the experiment with HESX1 [11], 6.41 upbm affinity estimate (log intensity, higher = more binding, comparable within an allelic series). The binding signal was 6.75 upbm affinity estimate (log intensity, higher = more binding, comparable within an allelic series) with PROP1 [12] and 6.54 upbm affinity estimate (log intensity, higher = more binding, comparable within an allelic series) with HESX1 [14].
Turning to AGCTGCCT, the binding signal with HESX1 [1] was 6.48 upbm affinity estimate (log intensity, higher = more binding, comparable within an allelic series); in the experiment with HESX1 [3] it was 6.48 upbm affinity estimate (log intensity, higher = more binding, comparable within an allelic series); with HESX1 [9], 6.53 upbm affinity estimate (log intensity, higher = more binding, comparable within an allelic series); in the experiment with HESX1 [11], 6.48 upbm affinity estimate (log intensity, higher = more binding, comparable within an allelic series); in the experiment with HESX1 [14], 6.43 upbm affinity estimate (log intensity, higher = more binding, comparable within an allelic series).
Take CCCCCAGC: the binding signal with HESX1 [1] was 6.28 upbm affinity estimate (log intensity, higher = more binding, comparable within an allelic series); with HESX1 [3], 6.22 upbm affinity estimate (log intensity, higher = more binding, comparable within an allelic series); in the experiment with HESX1 [9], 6.3 upbm affinity estimate (log intensity, higher = more binding, comparable within an allelic series); in the experiment with HESX1 [11] it was 6.31 upbm affinity estimate (log intensity, higher = more binding, comparable within an allelic series); in the experiment with HESX1 [14], 6.46 upbm affinity estimate (log intensity, higher = more binding, comparable within an allelic series).
Take CCCGGCTC: the binding signal in the experiment with HESX1 [1] is 6.39 upbm affinity estimate (log intensity, higher = more binding, comparable within an allelic series); with HESX1 [3], 6.47 upbm affinity estimate (log intensity, higher = more binding, comparable within an allelic series); with HESX1 [9], 6.38 upbm affinity estimate (log intensity, higher = more binding, comparable within an allelic series); with HESX1 [11], 6.47 upbm affinity estimate (log intensity, higher = more binding, comparable within an allelic series); with HESX1 [14], 6.5 upbm affinity estimate (log intensity, higher = more binding, comparable within an allelic series).
As for CGCGTAGC, the binding signal is 6.51 upbm affinity estimate (log intensity, higher = more binding, comparable within an allelic series) with HESX1 [1]; 6.55 upbm affinity estimate (log intensity, higher = more binding, comparable within an allelic series) with HESX1 [3]; 6.51 upbm affinity estimate (log intensity, higher = more binding, comparable within an allelic series) with HESX1 [9]; 6.44 upbm affinity estimate (log intensity, higher = more binding, comparable within an allelic series) in the experiment with HESX1 [11]; 6.54 upbm affinity estimate (log intensity, higher = more binding, comparable within an allelic series) in the experiment with HESX1 [14].
With ACGCTGCG, the binding signal with HESX1 [1] is 6.32 upbm affinity estimate (log intensity, higher = more binding, comparable within an allelic series); in the experiment with HESX1 [3], 6.32 upbm affinity estimate (log intensity, higher = more binding, comparable within an allelic series); in the experiment with ALX1 [5] it was 6.28 upbm affinity estimate (log intensity, higher = more binding, comparable within an allelic series); with ALX1 [7], 6.23 upbm affinity estimate (log intensity, higher = more binding, comparable within an allelic series); with HESX1 [9], 6.51 upbm affinity estimate (log intensity, higher = more binding, comparable within an allelic series); in the experiment with HESX1 [11], 6.42 upbm affinity estimate (log intensity, higher = more binding, comparable within an allelic series). Further, the binding signal is 6.51 upbm affinity estimate (log intensity, higher = more binding, comparable within an allelic series) in the experiment with HESX1 [14] and 6.21 upbm affinity estimate (log intensity, higher = more binding, comparable within an allelic series) with ALX1 [15].
For AATAATTG, the binding signal in the experiment with HESX1 [1] was 12.3 upbm affinity estimate (log intensity, higher = more binding, comparable within an allelic series); in the experiment with ALX4 [16], 13.5 upbm affinity estimate (log intensity, higher = more binding, comparable within an allelic series); with PRRX1 [17] it was 11.2 upbm affinity estimate (log intensity, higher = more binding, comparable within an allelic series); in the experiment with ALX4 [18], 12.8 upbm affinity estimate (log intensity, higher = more binding, comparable within an allelic series); in the experiment with HESX1 [3] it was 12.4 upbm affinity estimate (log intensity, higher = more binding, comparable within an allelic series); in the experiment with MSX2 [4], 12.6 upbm affinity estimate (log intensity, higher = more binding, comparable within an allelic series). Moreover, the binding signal in the experiment with ALX1 [5] is 11.5 upbm affinity estimate (log intensity, higher = more binding, comparable within an allelic series); with ALX1 [7], 11.3 upbm affinity estimate (log intensity, higher = more binding, comparable within an allelic series); in the experiment with PROP1 [8] it was 11 upbm affinity estimate (log intensity, higher = more binding, comparable within an allelic series); with HESX1 [9], 8.84 upbm affinity estimate (log intensity, higher = more binding, comparable within an allelic series); with PROP1 [10] it was 11.1 upbm affinity estimate (log intensity, higher = more binding, comparable within an allelic series); with ALX3, 10.3 upbm affinity estimate (log intensity, higher = more binding, comparable within an allelic series). For the same sequence, the binding signal with HESX1 [11] was 10.8 upbm affinity estimate (log intensity, higher = more binding, comparable within an allelic series); with PROP1 [12] it was 7.6 upbm affinity estimate (log intensity, higher = more binding, comparable within an allelic series); with MSX2 [13] it was 13.4 upbm affinity estimate (log intensity, higher = more binding, comparable within an allelic series); in the experiment with HESX1 [14], 8.12 upbm affinity estimate (log intensity, higher = more binding, comparable within an allelic series); with PRRX1 [19], 13.2 upbm affinity estimate (log intensity, higher = more binding, comparable within an allelic series).
